Several values for one entry are separate records, joined by “and”; a condition that tells them apart may be missing. Identical values can stand only once. Among all 16,000 compounds or so, about 5,700 (36%) were called active. Roughly 24% stayed inconclusive and do not appear here. Calls follow the shape of the dose curve; as a rule, active = well fitted curve in the direction sought with a large enough effect; inconclusive = small, poorly fitted or top-dose-only effect, or effect the other way; inactive = no such curve, though single readings can be large or run the other way. The list shows a part of the results. Square brackets hold non-standard residues; d marks the D form. Peptide text beside a SMILES is read from it.
% is scaled to controls: 0 for no effect and ±100 for the full control effect.

For this test, the target named is Cytochrome P450 1A2 (Homo sapiens) (UniProt P05177). Put plainly: Cytochrome panel assay with activity outcomes. Conditions: recombinant CYP, pro-luciferin dealkylation, luminescence, p450-cyp1a2; series mostly up to 57.1 µM.
Chain of Cytochrome P450 1A2 (Homo sapiens) (P05177 whole entry, looked up): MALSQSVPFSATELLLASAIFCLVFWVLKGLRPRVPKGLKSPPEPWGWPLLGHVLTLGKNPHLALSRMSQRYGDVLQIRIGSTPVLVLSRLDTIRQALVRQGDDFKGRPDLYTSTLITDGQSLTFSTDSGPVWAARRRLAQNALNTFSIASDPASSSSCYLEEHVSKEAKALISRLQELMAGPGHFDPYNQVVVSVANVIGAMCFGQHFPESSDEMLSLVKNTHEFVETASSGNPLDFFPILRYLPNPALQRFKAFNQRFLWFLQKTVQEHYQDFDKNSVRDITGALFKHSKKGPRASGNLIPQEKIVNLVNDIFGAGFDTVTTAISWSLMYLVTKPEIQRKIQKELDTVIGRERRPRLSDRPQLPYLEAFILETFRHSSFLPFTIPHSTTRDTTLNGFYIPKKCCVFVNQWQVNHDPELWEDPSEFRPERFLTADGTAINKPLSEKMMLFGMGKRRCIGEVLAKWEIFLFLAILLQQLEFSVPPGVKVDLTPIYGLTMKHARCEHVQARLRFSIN
With `NCCS`, the AC50 (commonly the concentration giving half of the maximal activity seen) was “inactive”.

For `COc1ccc2c(Cl)c(-c3nnco3)sc2c1`, the concentration at half-maximal activity (AC50) was 0.794 µM (active).

For `CC(N)=NCCCC[C@H](N)C(=O)O`, the AC50 entry was “inactive”.

For `Cc1cccc(OCCCC(=O)Nc2ccc(N3CCCCC3)cc2)c1`, the AC50 result was “inactive”.

Turning to `NCC(=O)N[C@H](CO)C(=O)O` (H-Gly-[dS]-OH), the activity, negative = inhibition was -8.79% [at 11.4 µM] (inactive).

Take `Cc1cc(-c2n[nH]c(=S)o2)c(C)n1-c1ccccc1`: the AC50 is 14.1 µM (active).

Regarding `COCCn1c(=O)c(-c2cc(F)cc(F)c2)nc2cnc(N3CCNCC3)nc21`, the AC50 is 6.31 µM (active).

For `CC1Cc2ccccc2N1C(=O)Cn1cc([N+](=O)[O-])cn1` (stereo not drawn), the AC50 result was “inactive”.

With `O=C(CSCc1ccc(Cl)cc1)Nc1ccc2c(c1)OCCO2`, the concentration at half-maximal activity (AC50) was 17.8 µM (active).

With `COc1ccc(C(=O)N2CCC3(CC2)CN(C(=O)Nc2cccc(C#N)c2)C3)cc1`, the AC50 result is “inactive”.

For the molecule `COCc1nnc(NC(=O)CCN2C(=O)c3ccccc3C2=O)s1`, the AC50 result was “inactive”.

`Cc1ccccc1NC(=O)CN1CCC(n2nnc3ccccc32)CC1`: the AC50 entry is “inactive”.

In the case of `Cc1cc(N2C(=O)C(O)=C(C(=O)c3ccco3)C2c2ccc(O)cc2)no1` (stereo not drawn), the AC50 result was “inactive”.

Turning to `OCCN1CCN(CCC=C2c3ccccc3Sc3ccc(Cl)cc32)CC1`, the concentration at half-maximal activity (AC50) was 15.8 µM (active).

Take `CN(C)CCCN1CC(C(=O)O)CC1=O` (stereo not drawn): the AC50 entry was “inactive”.

Turning to `O=C(O)CCCSc1nc2ccccc2s1`, the activity, negative = inhibition is -16.9% [at 11.4 µM] (inactive).

In the case of `COc1ccc(NC(=O)C2(c3ccc(NC(=O)c4ccc(OC(C)=O)cc4)cc3)CCCC2)cc1`, the AC50 result was “inactive”.

On to `O=C(CN1CCCCC1)Nc1nnc(-c2ccc([N+](=O)[O-])cc2)s1`, for which the AC50 result is “inactive”.

`COc1ccc(-c2nsc3c(N4CCCCC4)ncnc23)cc1`: the AC50 is 2.82 µM (active).

As to `Cc1ccc(C(=O)c2c[nH]c(C(=O)NCCCN3CCOCC3)c2)cc1`, the AC50 result was “inactive”.

Regarding `NC(N)=NC(=O)Cc1c(Cl)cccc1Cl`, the AC50 entry was “inactive”.

As for `Cc1cc(C(C)(C)C)cc(CNC2CCCCC2)c1O`, the half-maximal activity concentration (AC50) is 3.16 µM (active).

Take `COc1ccc2[nH]cc(CCNc3ncnc4ccc(-c5cccnc5)cc34)c2c1`: the AC50 was 0.0794 µM (active).

Turning to `CON1C(=O)C(=O)N(OC)C2CCCCC21` (stereo not drawn), the AC50 result was “inactive”.

As for `O=C(CN1C(=O)c2cccc3cccc(c23)C1=O)N1CCCCCC1`, the AC50 is 14.1 µM (active).

In the case of `CNC(=O)NC(=O)CSc1nnc(-c2ccco2)n1Cc1ccccc1`, the AC50 entry was “inactive”.

As for `C=CCN(CC=C)C(=O)C(=O)c1cc(C)n(-c2ccc([N+](=O)[O-])cc2)c1C`, the AC50 result was “inactive”.

For `C[C@@]1(C(NC(=O)Cc2ccc(C(F)(F)F)cc2)c2ccc(-c3ccccc3)cc2)C[C@H]1C1CCCCC1` (stereo partly drawn), the AC50 entry was “inactive”.

Take `COc1ccc(-n2c(=O)c(-c3cccs3)nc3cncnc32)cc1`: the concentration at half-maximal activity (AC50) was 10 µM (active).

Regarding `O=C1/C(=C/c2cccnc2)SC(=S)N1Cc1ccco1`, the half-maximal activity concentration (AC50) was 0.501 µM (active).

As for `CCCCN(C)CCCNC(=O)CCn1nc(-c2ccccc2)ccc1=O`, the AC50 entry was “inactive”.

Turning to `CN(C)CCC[C@@]1(c2ccc(F)cc2)OCc2cc(C#N)ccc21`, the AC50 entry is “inactive”.

With `CCCC[S@@](=N)(=O)CC[C@@H](N)C(=O)O`, the AC50 result was “inactive”.

With `CCOc1cc(CNCCCN2CCOCC2)cc(Br)c1OCC(=O)Nc1cccc(C(F)(F)F)c1`, the AC50 entry is “inactive”.

Consider `CCN1C(=O)CC(N2CCN(CC(=O)NC(C)C)CC2)C1=O` (stereo not drawn), for which the AC50 entry was “inactive”.

Consider `Cc1cc(Br)ccc1NCc1ccccn1`, for which the half-maximal activity concentration (AC50) is 1.12 µM (active).

With `CCc1ccc(NC(=O)C2CCN(S(=O)(=O)c3c(C)[nH]c(=O)[nH]c3=O)CC2)cc1`, the AC50 result is “inactive”.

Turning to `O=[N+]([O-])c1ccc(C2=Nn3c(nnc3-c3ccc(Cl)cc3)SC2)o1`, the half-maximal activity concentration (AC50) is 0.158 µM (active).

`Cn1ncc2c(Nc3cccc(C(=O)O)c3)ncnc21`: the AC50 result is “inactive”.

For the molecule `COc1ccccc1CNc1ncnc2ccc(-c3ccc(C(=O)N(C)C)cc3)cc12`, the half-maximal activity concentration (AC50) was 12.6 µM (active).

`c1ccc(-c2c3ccccc3nc3[nH]c4ccccc4c23)cc1`: the concentration at half-maximal activity (AC50) was 0.501 µM (active).

`Cc1cccc(CNc2ccnc(-c3cccc(C#N)c3)n2)c1`: the AC50 is 0.398 µM (active).

With `O=c1cnc2cnc(Oc3ccccc3)nc2n1Cc1ccc(F)cc1`, the concentration at half-maximal activity (AC50) is 15.8 µM (active).

In the case of `CCc1ccc(NC(=S)N2CCN(c3cccc(C(F)(F)F)c3)CC2)cc1`, the AC50 entry is “inactive”.

With `C[N+]1(C)CCC[C@@H](OC(=O)C(O)(c2ccccc2)c2ccccc2)C1`, the AC50 entry is “inactive”.

Regarding `CC(=O)O[C@]12CC[N@+]3(C)CCCC[C@@H]3[C-]1Nc1ccccc12`, the activity, negative = inhibition was -11% [at 11.4 µM] (inactive).

Turning to `Fc1ccc(NC(=S)NCCc2ccccc2)c(F)c1F`, the AC50 is 5.62 µM (active).

On to `CCOC(=O)CCN1C(=O)[C@H]2[C@@H]3[C@H](O)[C@H](O)CC(=O)[C@H]3CC[C@H]2C1=O`, for which the activity, negative = inhibition was -2.79% [at 11.4 µM] (inactive) and -9.9% [at 11.4 µM] (inactive).

For `O=C(O)C(Cc1ccccc1-c1ccccc1)C(=O)O`, the activity, negative = inhibition is -6.71% [at 11.4 µM] (inactive).

As to `C[C@@H]1C(=O)N(C)C(=O)c2nc[nH]c21`, the AC50 entry is “inactive”.

For `Nc1nc(N)c2[nH]cnc2n1` (tested in a mixture with another compound), the activity, negative = inhibition was -5.45% [at 2.29 µM] (inactive).

Regarding `C=CC[C@@H](C(=O)O)c1ccccc1`, the activity, negative = inhibition was 0.428% [at 11.4 µM] (inactive).

With `COC(=O)N1CCC2(CCCN(Cc3ccc(C#N)cc3)C2)CC1`, the AC50 entry was “inactive”.

For `Cc1nnc(SCc2nc(N)nc(Nc3ccccc3)n2)s1`, the concentration at half-maximal activity (AC50) was 4.47 µM (active).

For the molecule `Cc1cc(C)cc(N(C(=O)c2ccccn2)C(C(=O)NC2CCCCC2)c2cccs2)c1` (stereo not drawn), the AC50 result was “inactive”.

Consider `CC(C)N=c1cc2n(-c3ccc(Cl)cc3)c3ccccc3nc-2cc1Nc1ccc(Cl)cc1`, for which the AC50 result is “inactive”.

As to `FC(F)(F)c1cc(-c2ccco2)nc(NCCc2ccccc2)n1`, the AC50 is 2.82 µM (active).

Take `NCCS(=O)O`: the AC50 entry was “inactive”.
